A selection: hits, their analogues and other compounds. The true share with any hit is near 21%.
ClpP mod = qHTS Assay for Activators of ClpP. purified B. subtilis ClpP, FRET peptide cleavage, 20 min. ATP-dependent Clp protease proteolytic subunit (Bacillus subtilis (strain 168)), P80244. Potency, µM (highest dose often 57.5 µM). 1.9% of 340,000 active; active means well fitted falling curve with a large enough effect; inconclusive means small, poorly fitted or top-dose-only effect; inactive means no such curve, though single readings can be large or run the other way; further: the source files actives as falling curves though it sought activators and does not explain the sign; nearly all actives have a fitted effect of over 65% in size
Target sequence (P80244 whole entry, looked up): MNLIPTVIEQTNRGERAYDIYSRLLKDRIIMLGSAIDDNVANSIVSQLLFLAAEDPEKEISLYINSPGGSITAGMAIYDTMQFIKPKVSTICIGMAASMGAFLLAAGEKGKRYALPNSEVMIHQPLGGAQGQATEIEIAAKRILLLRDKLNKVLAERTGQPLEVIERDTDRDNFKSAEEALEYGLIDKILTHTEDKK
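Purified B. subtilis ClpP, 10 microg/mL final in Tris/HCl pH8 with KCl, BSA, glycerol and Tween-20, cleaved an Abz/nitrotyrosine-quenched decapeptide. Fluorescence (ex 320, em 430) was read at 0 and 20 min at room temperature. Delta was normalized to 5.8 microM ADEP and DMSO/no-enzyme controls.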
DRD3 agonist = agonists of human D3 dopamine receptor; max activation, %; P35462; 0.58% of 410,000 active; D3R DiscoveRx beta-arrestin cells, luminescence, 90 min; in the data active means max activation above about 30%
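Cells at 1500/well, incubated overnight, then treated with pinned compounds (dopamine as control) for 90 min at 37 degrees C. DiscoveRx reagent added for 30 - 60 minutes at room temperature; luminescence read.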
DT40 TDP1 no CPT = qHTS for Inhibitors of human tyrosyl-DNA phosphodiesterase 1 (TDP1): qHTS in cells in absence of CPT. DT40 Tdp1-/- hTDP1 cells, no CPT, ATP luminescence, 48 h. Potency, µM (doses to about 46.2 µM), actives largely listed as inhibitors. 15% of 420,000 active. AID 686978, 2013; further: nearly all actives have a fitted effect of over 55% in size
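A cellular qHTS used chicken DT40 cells lacking endogenous Tdp1 but carrying stably transfected human TDP1. Compounds were applied without camptothecin, and cell growth kinetics were judged by ATP-dependent luminescence after ≥48 hr.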
DT40 TDP1 CPT = growth inhibition of DT40 Tdp1-/-;hTDP1 cells with camptothecin (screen for TDP1 inhibitors); chicken DT40 Tdp1-/-;hTDP1 cells + 20 nM CPT, ATP luminescence, 48 h; Potency, µM (doses to about 46.2 µM), usual class: inhibitors; 12% of 420,000 active; AID 686979; further: nearly all actives have a fitted effect of over 55% in size
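Chicken DT40 Tdp1-/- cells complemented with human TDP1, 400 cells/well, exposed to compounds plus 20 nM camptothecin for at least 48 h at 37 C; viability read as ATP content by CellTiter-Glo luminescence.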
D3 antag = D3 dopamine receptor (human) antagonism. D3R cells, DiscoveRx beta-arrestin luminescence, antagonist mode; stronger effect = lower value. max response, negative = inhibition, %. P35462. 2.5% of 360,000 active; in the data active means max response below about -50%; inconclusive means no clear call, values can overlap the other calls
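Cells expressing the human receptor were seeded at 1500 cells/well, incubated overnight at 37 degrees C in 5% CO2, then exposed to library compounds with dopamine controls for 90 minutes at 37 degrees C before luminescent detection.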
IL1B secr inh = inflammasome signaling inhibition, IL-1 beta readout | activity change, % at 57.5 µM | 4.7% of 360,000 active | AID 743279 | THP-1 LPS/ATP IL-1B secretion, AlphaLISA, 16 h; stronger effect = lower value; in the data active means activity change below about -50%; inconclusive means mostly about -30% to -49%
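THP-1 cells pretreated 1 hr with compounds (up to 57.5 uM final), then stimulated with LPS (250 ng/mL final) plus ATP (1.25 mM final); secreted IL-1B measured by AlphaLISA after 16 hr, decreased signal indicating inhibition.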
Numbers stand for hits; n = inactive; u = inconclusive; x = no result given. Unless noted, the call rests on the fitted dose curve; in most records, active means well fitted inhibition curve with a large enough effect; inconclusive means small, poorly fitted or top-dose-only effect; inactive means flat fitted curve, though single readings scatter.

SMILES	ClpP mod	DRD3 agonist	DT40 TDP1 no CPT	DT40 TDP1 CPT	D3 antag	IL1B secr inh
COC(=O)[C@H](C)NC(=O)N1CCC(Cc2ccccc2)CC1	n	n	n	n	n	n
Cc1ccc2c(c1)-c1c(cnn1CC(=O)N1CCN(c3cc(C)ccc3C)CC1)CO2	n	n	18µM	u	x	x
C/C=C/C(=O)OCC(=O)Nc1ccc(SC(F)F)cc1	n	n	n	n	n	n
Cc1ccc(S(=O)(=O)N2C[C@@H]3[C@H]4CC[C@H](C4)[C@@H]3[C@@H](C)[C@@H]2c2cn(Cc3ccccc3)c3ccc(F)cc23)cc1	n	n	21µM	21µM	n	n
COC(=O)c1ccccc1NC(=O)c1cn(-c2ccc(C)c(C)c2)c(=O)c2ccccc12	u	n	23.1µM	u	n	n
COc1cccc(C2C(C(=O)Nc3ccccc3)=C(C)Nc3nnnn32)c1OC (centres undefined)	n	n	u	u	x	x
CCn1nnc(NC(=O)c2ccc(-c3ccc(Cl)cc3)o2)n1	11µM	n	n	n	n	n
COc1ccc(/C=N/Nc2ccc([N+](=O)[O-])cc2)cc1Cn1cc([N+](=O)[O-])cn1	n	n	u	u	u	n
CCS(=O)(=O)c1ncc(Cl)c(C(=O)NCc2ccc(OC)cc2)n1	n	n	n	1.64µM	x	x
COC(=O)c1c(NC(=O)c2ccc(S(=O)(=O)N3CCOCC3)cc2)sc2c1CCN(C)C2	n	n	u	u	n	-75
OC(CNCC1COc2ccccc2O1)COc1ccc(Cl)cc1 (centres undefined)	n	n	n	n	-80	n
CCC1=NN(C(=O)c2ccc(Br)cc2)C(O)(c2ccc(C)cc2)C1 (centres undefined)	n	n	5.2µM	5.2µM	n	n
CCOC(=O)c1cc(=O)n2c(nc3ccccc32)[nH]1	n	n	n	n	n	n
CC(=O)c1cccc(NC(=O)Nc2sc3nc4n(c(=O)c3c2C)CCC(C)CC4)c1 (centres undefined)	n	n	8.2µM	u	x	x
CCCc1ccc2oc(C(=O)NCCN3CCCC(C(N)=O)C3)c(C)c2c1 (centres undefined)	n	n	u	u	n	n
Cc1c(NS(=O)(=O)c2ccc(C(=O)NCc3ccccc3)cc2)c(=O)n(-c2ccccc2)n1C	x	n	u	n	n	n
CSc1ncc(Cl)c(C(=O)Nc2c(C(=O)c3ccc(C)cc3)oc3ccccc23)n1	n	n	n	n	x	x
Cc1cc(C(=O)OCC(=O)NCc2ccc(F)cc2)c2ccccc2n1	n	n	n	u	n	n
O=C(c1ccccc1NS(=O)(=O)c1cccc2cccnc12)N1CCOCC1	x	n	n	n	n	n
O=C(Nc1cc(S(=O)(=O)N2CCOCC2)ccc1OCC(F)(F)F)C1=COCCO1	n	n	n	n	n	n
COCCNC(=O)CCn1c(=O)c2cc(OC)c(OC)cc2n(CC(=O)Nc2ccccc2C)c1=O	n	n	n	n	x	x
CCOC(=O)C1(C)CCCN(C(=O)Cc2ccc3ccccc3c2)C1 (centres undefined)	n	n	9.2µM	29µM	n	n
COc1cc(-c2noc(-c3ccc(NCc4cccnc4)c([N+](=O)[O-])c3)n2)cc(OC)c1OC	n	n	6.5µM	7.3µM	x	x
COc1cc(NC(=O)CSc2ncnc3sc4c(c23)CCCC4)c(C(=O)O)cc1OC	x	n	n	n	n	n
CCCCc1ccc(NC(=O)COC(=O)c2ccccc2OCC(=O)Nc2ccc(Br)cc2)cc1	n	x	u	11µM	x	x
CS(=O)(=O)N(CCCC(=O)N1CCCCCC1)c1cccc(Cl)c1	n	n	n	n	n	n
Cc1ccc(Cn2cc(CN3CC(N4CCCCC4)CS3(=O)=O)nn2)cc1 (centres undefined)	n	n	n	n	n	n
CCN1/C(=C/c2cccc[n+]2C)Sc2ccc(OC)cc21	n	n	2.3µM	2.6µM	n	u
COc1ccc(S(=O)(=O)Nc2cccc(-c3ccc(N4CCCC4)nn3)c2)cc1OC	n	n	n	n	x	x
C=CCc1ccccc1OCCNCCCOC	n	n	n	n	-102	n

Screens from PubChem BioAssay.
